Insulin prom up – MIN6 insulin promoter up-regulation; MIN6 insulin promoter-GFP reporter, high-content imaging; stronger effect = higher value; z-score at 5 µM; 190,000 compounds, 0.3% hits;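 active = z-score above 3 at 5 µM with at least 500 cells counted in the well; inconclusive = wells under 500 cells, flagged as cytotoxic or low count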
Autophagy mod – modulators of autophagy. MEF GFP-LC3 puncta imaging; test concentration mostly 10 µM. calls only at 10 µM (by protocol). 190,000 compounds, 0.98% hits. AID 463193;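 active = percentage of spot-positive cells more than 3 SD above its plate mean, without a fluorescence outlier flag or 80% toxicity; inconclusive = no clear call, values can overlap the other calls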
Insulin prom inh – TRM-6 insulin promoter activity inhibition. TRM-6 cells (human fetal islet line), insulin promoter-eGFP reporter, imaging; reporter expression induced with tamoxifen. inhibition, % at 2 µM. 130,000 compounds, 0.9% hits. AID 1273;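 active = inhibition above the mean plus 3 SD, with well images judged a real hit on visual review, cut at about 60% in these data, passing the limit was not always enough; inconclusive = inhibition over the cutoff but images rejected on review; inactive = inhibition not above the cutoff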
Efa HMGR inh – inhibitors of class II HMG-CoA reductase from Enterococcus faecalis | purified E. faecalis HMGR, NADPH absorbance 340 nm kinetic | inhibition, % at 10 µM | 190,000 compounds, 0.41% hits | AID 1066;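 active = inhibition above a set limit, the median over all tested compounds plus 3 SD, cut at about 9.5% in these data; inconclusive = no clear call, values can overlap the other calls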;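 note: enzyme runs in reverse so mevalonate oxidation gives rising NADPH absorbance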
Each line names hits and unclear results; the compound was inactive in the other large screens. Compounds with a hit are over-represented: about 1.9% of the library has one in this group of screens.

Cc1ccc(NC(=S)/C(=C(\[O-])c2ccc(C)c([N+](=O)[O-])c2)[n+]2ccccc2)cc1C	none
CCOC(=O)c1sc(NC(=O)CSc2nccc(C)n2)c(C#N)c1C	none (no result: Insulin prom up)
CCN(Cc1cc(=O)n2ccsc2n1)Cc1nc2ccccc2c(=O)[nH]1	Efa HMGR inh 11 (no result: Insulin prom inh)
COc1cc(NC(=O)c2cccnc2SC)cc(OC)c1OC	Efa HMGR inh 13 (no result: Insulin prom inh)
COc1ccc(C(=O)/C=C/C(=O)N(CC(=O)NC2CCCCC2)CC2CCCO2)c(O)c1 (configuration not stated)	Autophagy mod active (no result: Insulin prom inh)
CCOC(=O)Cc1csc(NC(=O)COc2cccc(C)c2)n1	Efa HMGR inh 18
CC1CN(C(=O)c2cccc(S(=O)(=O)Nc3ccc(Cl)cc3)c2)CC(C)O1 (configuration not stated)	Efa HMGR inh 24 (no result: Insulin prom inh)
Cn1c(=O)[nH]c(=O)c2c1nc(N1CCNCC1)n2Cc1cccc2ccccc12	none
S=C1NC2(CCCCC2)N=C1c1ccccc1	none
Cc1ccc(OCC(=O)Nc2ccc(CN3CCCCC3)cc2)c(C)c1	none (no result: Insulin prom inh)
Cc1cc(C=O)c2c(c1)C=CC1(Oc3ccccc3C(=O)N1C)O2 (configuration not stated)	Efa HMGR inh 19 (no result: Insulin prom up)
COc1cccc(NC(=S)/C(=C(\[O-])c2ccc(C)c([N+](=O)[O-])c2)[n+]2ccccc2)c1	Insulin prom inh 77
COCCN1C=C(C(=O)OC)C(c2ccc(OC)c(OC)c2)C(C(=O)OC)=C1	Insulin prom inh 70.6
O=C(/C=C/c1cc[n+](CC(=O)c2ccc3cccc4c3c2CC4)cc1)c1ccc2cccc3c2c1CC3	none (no result: Autophagy mod, Insulin prom inh, Efa HMGR inh)
Cc1ccc(Cc2cnc(NC(=O)/C(C#N)=C/c3ccc(-c4ccccc4[N+](=O)[O-])o3)s2)cc1	Autophagy mod active
CC1=CC(C)(C)N(S(=O)(=O)c2ccc(F)cc2)c2ccccc21	none
Cc1cc2nc(CCN3CCOCC3)n(S(=O)(=O)c3ccc(C(C)(C)C)cc3)c2cc1C	Insulin prom inh 85.7
Cn1c(CSCc2ccccc2)nnc1SCC(=O)Nc1nccs1	none
O=C(Nc1ccncc1)c1ccc2c(c1)C(=O)N(CC1CCCO1)C2=O (configuration not stated)	none
CCN1C(=O)C(O)(CC(=O)c2ccccn2)c2ccccc21 (configuration not stated)	Insulin prom inh 75 (no result: Insulin prom up)
CCOc1ccc2[nH]cc(C(=O)NCCCN3CCOCC3)c(=O)c2c1	none (no result: Insulin prom inh)
N#C/C(=C\c1cccs1)c1nc2ccccc2[nH]1	Insulin prom inh 85
CCn1c2ccccc2c2cc(NC(=O)COc3ccccc3)ccc21	none
O=C(NC(Cc1c[nH]c2ccccc12)C(=O)O)/C(=C/c1ccc2c(c1)OCO2)NC(=O)c1ccccc1 (configuration not stated)	Insulin prom inh 72.7 (no result: Insulin prom up)
CN(C)C=Nc1c(Br)cc(Br)c2nonc12	Autophagy mod active (no result: Insulin prom up)
Cc1cccc(N/C=C/c2onc(C)c2[N+](=O)[O-])c1	Autophagy mod active
O=C(O)C(Cc1ccccc1)N1C(=O)C2CCCCC2C1=O (configuration not stated)	Efa HMGR inh 17 (no result: Insulin prom inh)
CCOCCOC(=O)c1[nH]c2c(c1C)C(=O)CC(c1cccs1)C2 (configuration not stated)	Autophagy mod active (no result: Insulin prom up, Insulin prom inh)
O=C(c1ccco1)N1CCN(C(=O)c2cc3c(=O)oc4ccccc4c3s2)CC1	Autophagy mod active (no result: Insulin prom inh)
O=C(/C=C/c1ccccc1Cl)Nc1ccc(Cl)cn1	none (no result: Insulin prom up, Insulin prom inh)
COc1ccccc1N1CC(C)(C)C(=O)N(C(=O)c2ccc(Cl)cc2)C1=S	none (no result: Autophagy mod, Insulin prom inh, Efa HMGR inh)
Cn1cc(-c2nc3ccccc3[nH]2)c2ccccc21	Insulin prom inh 100
NC(=O)[C@@H]1CCCCNc2c(I)cc([N+](=O)[O-])cc2C(=O)N[C@@H](CCC(=O)O)C(=O)N[C@@H](CO)C(=O)N1	Insulin prom inh 60
CC(=O)Nc1ccc(Nc2cc(C)nc3c(-c4ccc(Cl)cc4)cnn23)cc1	Insulin prom inh 79.6 (no result: Insulin prom up)
O=C(c1ccc(C#CC2(O)CCCCC2)cc1)N1CCN(C(c2ccccc2)c2ccccc2)CC1	none
CC1CCC(n2c(=S)[nH]c3ccccc3c2=O)CC1 (configuration not stated)	Insulin prom inh 80
Cc1cc(/C=C2\SC(=S)N(Cc3ccco3)C2=O)c(C)n1-c1ccccc1	Autophagy mod active
O=c1c(-n2cncn2)c[nH]n1-c1cccc(Cl)n1	Insulin prom inh 92
Cc1ccc(Nc2nc(Oc3ccc(=O)[nH]n3)nc(N(C)C)n2)cc1	Autophagy mod active, Insulin prom inh inconclusive
CCCCc1nc2ccccc2[nH]1	Insulin prom inh 89
Cc1ccc2nc(NCCO)nc(-c3ccccc3)c2c1	none
CCN(CCCNC(=O)COc1cc(=O)n(CC)c2ccccc12)Cc1ccccc1	Autophagy mod active
O=C(Nc1nc(-c2ccccn2)cs1)c1ccc(Br)s1	Autophagy mod active
O=C(OCc1csc(Nc2ccccc2)n1)c1ccc(Cl)cc1	none (no result: Insulin prom inh)
CC(C)S(=O)(=O)c1cnc(-c2ccccn2)nc1N	none (no result: Autophagy mod, Insulin prom inh, Efa HMGR inh)
N#Cc1cccc(NC(=O)CSc2ccc3c4c(cccc24)C(=O)c2ccccc2-3)c1	Autophagy mod active (no result: Insulin prom up)
O=c1[nH]c(-c2ccccn2)cc2ccccc12	Insulin prom inh 67
CSc1nc2ccc(NC(=O)c3cc4ccccc4o3)cc2s1	none (no result: Insulin prom inh)
c1ccc(Nc2ncnc3[nH]ncc23)cc1	none (no result: Autophagy mod, Insulin prom inh, Efa HMGR inh)
C=CCN(c1ccc(C(=O)Nc2ccc(NC(C)=O)cc2)cc1)S(C)(=O)=O	none
CCOC(=O)C1(Cc2ccc(Cl)cc2)CCN(C(=O)c2cnc(C)cn2)CC1	none (no result: Autophagy mod, Insulin prom inh, Efa HMGR inh)
O=c1[nH]c2cc([N+](=O)[O-])c([N+](=O)[O-])cc2[nH]c1=O	none (no result: Insulin prom inh)
O=c1[nH]cc([N+](=O)[O-])cc1Br	Autophagy mod active
Cn1c(=O)c2c(nc(N3CCNCC3)n2Cc2cccc3ccccc23)n(C)c1=O	Autophagy mod active (no result: Insulin prom inh)
Oc1c(N=Nc2ccccn2)ccc2ccccc12	Insulin prom up inconclusive, Autophagy mod active
CC(C)Sc1nc2ccccc2[nH]1	Insulin prom inh 78
O=C(NCC(F)(F)F)Nc1ccccn1	none
CC1(C)CC(C)(c2ccc(O)cc2O)N(c2cccc(Cl)c2)C(=S)N1 (configuration not stated)	Efa HMGR inh 11 (no result: Insulin prom up)
Cc1occc1-c1nnc(SCC(=O)N2CCCCC2)o1	Efa HMGR inh 13 (no result: Insulin prom inh)
O=C(Nc1ccc(Cl)cc1C(=O)NCC1CCCO1)c1ccco1 (configuration not stated)	Insulin prom inh 75
CCOC(=O)c1cc(C(=O)NC(C)c2ccccc2)c(C)[nH]c1=O (configuration not stated)	none (no result: Insulin prom inh)
COc1ccc(CCN(Cc2nc3ccccc3c(=O)[nH]2)C(=O)C2CC2)cc1	none (no result: Insulin prom inh)
CCCCCn1nc(C)c(/C=N\NC(=O)c2cc(C)oc2C)c1C	Insulin prom inh 85
Cc1cc([N+](=O)[O-])nn1CC(=O)NNC(=S)Nc1ccc(F)cc1	none (no result: Insulin prom up)
O=C(O)CCCN1C(=O)/C(=C\c2ccco2)SC1=S	Efa HMGR inh 12 (no result: Insulin prom inh)
Clc1ccc(COn2ccnc2)cc1Cl	none (no result: Insulin prom inh)
COc1cc2[nH]c(=O)n(Cc3ccc(C(=O)NC4CCCC4)cc3)c(=O)c2cc1OC	none (no result: Insulin prom up)
Cc1cc(C)cc(COn2ccnc2)c1	Insulin prom inh 68
COc1ccc(C2C(C#N)=C(N)N3C(=C2C#N)Sc2ccccc23)cc1 (configuration not stated)	Autophagy mod active (no result: Insulin prom inh)
COC(=O)c1ccc(/C=N/Nc2nc(N3CCCCC3)nc(N3CCCCC3)n2)cc1	none
O=C(c1cccs1)c1no[n+]([O-])c1C(=O)c1cccs1	Insulin prom up 3.8
CC(=O)c1sc2nc(-c3cccs3)cc(C(F)(F)F)c2c1N	Autophagy mod active (no result: Insulin prom up, Insulin prom inh)
O=C(Cn1nc2n(c1=O)-c1ccccc1SC2)N/N=C/c1cccnc1	none (no result: Autophagy mod, Insulin prom inh, Efa HMGR inh)
CCOc1ccc(CCNc2nc3ccccc3n3cnnc23)cc1OCC	none (no result: Autophagy mod, Insulin prom inh, Efa HMGR inh)
Cn1c(Cn2nnc3ccccc32)nnc1SCC(=O)Nc1nccs1	Autophagy mod active (no result: Insulin prom up, Insulin prom inh)
O=C(CSc1ccc2nnc(-c3ccccn3)n2n1)NCc1ccco1	Autophagy mod active (no result: Insulin prom inh)
COc1ccc(NC(=S)N(CCCN2CCCC2)Cc2cccn2Cc2ccc(Cl)cc2)cc1Cl	Autophagy mod active (no result: Insulin prom inh)
